PubChem BioAssay (NCI)
Compounds without any hit were thinned out: in the full panel of roughly 79,000, 15% have a hit. Unmarked numbers belong to inactive results. Activity calls are given as the source filed them. No stated cut-off is given here; in the data, active means growth inhibition above about 70%; inactive means the rest. Where a SMILES comes first, the peptide text is derived from it. [ ]: non-standard residue; d: D form. The star is where a group is joined. Fmoc = O=C(OCC1c2ccccc2-c2ccccc21)*; Cbz = O=C(OCc1ccccc1)*; Nva = CCC[CH](N)C(=O)O; OBn = c1ccc(CO*)cc1; tBu = CC(C)(C)*

Tests used:
[1] = NCI Yeast Anticancer Drug Screen. Data for the rad50 strain (AID 155);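 further: 0% = growth of vehicle-only cultures of the same strain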; details: S. cerevisiae rad50 strain growth inhibition; at 50.0 µM; hits give high values
Outline: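 Cells are treated with compound, grown, and their growth is then scored against vehicle-only cultures of the same repair-deficient yeast strain.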

[2] = NCI Yeast Anticancer Drug Screen. Data for the mec2-1 strain (AID 157); details: S. cerevisiae mec2-1 strain, at 50.0 µM, hits give high values
Outline: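 Vehicle-treated cultures served as reference for growth inhibition of compound-exposed mec2-1 yeast.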

[3] = NCI Yeast Anticancer Drug Screen. Data for the sgs1 mgt1 strain (AID 161);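 further: 0% = growth of cultures given vehicle only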; details: S. cerevisiae sgs1 mgt1 strain, at 50.0 µM, hits give high values
Outline: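 Read-out: growth inhibition vs vehicle controls. Cells: mutant yeast strain deficient in DNA damage repair.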

[4] = NCI Yeast Anticancer Drug Screen. Data for the cln2 rad14 strain (AID 165);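 further: 0% = growth equal to vehicle treated cultures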; details: S. cerevisiae cln2 rad14 strain, at 50.0 µM, hits give high values
Outline: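 Each compound was tested on cln2 rad14 yeast. Inhibition of growth was calculated against vehicle-exposed controls.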

[5] = NCI Yeast Anticancer Drug Screen. Data for the bub3 strain (AID 167); details: S. cerevisiae bub3 mutant strain, at 50.0 µM, hits give high values
Outline: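 Part of a panel of yeast mutants defective in DNA damage repair or cell cycle regulation. Each strain is grown with compound, and inhibition is calculated relative to solvent-treated cultures.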

[6] = NCI Yeast Anticancer Drug Screen. Data for the mlh1 rad18 strain (AID 175); details: S. cerevisiae mlh1 rad18 strain growth inhibition; at 50.0 µM; hits give high values
Outline: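 Vehicle-treated cultures served as the reference for growth inhibition in a yeast strain carrying DNA damage repair alterations exposed to each compound.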

SMILES | growth inhibition [1] | growth inhibition [2] | growth inhibition [3] | growth inhibition [4] | growth inhibition [5] | growth inhibition [6]
CP(=O)(c1ccccc1)c1ccccc1OCCCOCCCOc1ccccc1P(C)(=O)c1ccccc1 (stereo not given) | -4.8% | 3.4% | 0.45% | 8.1% | -3.55% | -10.6%
CC1=CC(=C(c2cc(C)c(O)c(C(=O)O)c2)c2cc(C)c(O)c(C(=O)O)c2)C=C(C(=O)O)C1=O | -2.3% | -28.1% | -8.5% | 2.3% | 8.8% | 7.3%
O=C(CO)c1ccc([N+](=O)[O-])cc1 | 16.8% | 34.3% | 1.85% | 7.5% | 13.4% | 40.4%
CCCNC(=O)c1cccc2c1-c1ccccc1C2=O | -0.55% | 3.85% | -2.65% | -1.7% | 4.65% | -1.45%
CSC(/C=C/c1ccccc1)=Nc1ccccc1 | 3.2% | 11.9% | -0.9% | -21.6% | 23.6% | 15%
Cc1cc2c(cc1C)NC(=O)C(NC(=O)c1ccc(Cl)cc1)C=N2 (stereo not given) | -0.55% | 15.6% | 15.1% | -27.4% | 5.95% | 2.95%
C/C(CC(C)(C)C)=N/O | -24.6% | -5.2% | -21.8% | -78.7% | -14.9% | -12.9%
CCC1OC(=O)C(C)C(OC2CC(C)(O)C(O)C(C)O2)C(C)C(O)C(C)(O)CC(C)C(=O)C(C)C(O)C1C (stereo not given) | -14.4% | -22.6% | 0.5% | -5.4% | -21.2% | -5.15%
CC1(C)NC(=S)N(O)C1(C)C | 0.1% | -5.65% | -19.8% | -11.9% | 10.8% | -4.8%
CCC(C)NC(=O)C(C)C (stereo not given) | 2.7% | -3.6% | -2.9% | -32.8% | -3.3% | 16.4%
O=[N+]([O-])c1ccc2nc(Cl)cnc2c1 | 25.2% | 31.2% | 16.5% | -5.2% | 3.8% | 38.6%
O=C(O)CCCCCCCCCCS(=O)(=O)CCO | 5.2% | 6.25% | 13.4% | 20.2% | 19.9% | -10%
CCCCCCC/C=C\C=O | 7.2% | 16.9% | 7.95% | -1.25% | 1% | 3.7%
CC1CNC(C)(C)O1 (stereo not given) | 36.5% | 10.9% | 18.9% | 23.6% | 11.6% | 29.4%
Cc1ccc(C)c(NC(=O)Nc2cccc(Cl)c2)c1 | -6.1% | 21.2% | -5.85% | -4.95% | 9.4% | -7.65%
OC1(c2cccc(Cl)c2)C2=NCCCN2c2ccccc21 (stereo not given) | 5.05% | 8.45% | 6.7% | 21.6% | -28.4% | 5.75%
CCC(OC(=O)Nc1ccc(S(=O)(=O)NC2CCCCC2)cc1)c1ccco1 (stereo not given) | 26.9% | 3.65% | 26.8% | 10.8% | 5.65% | 4.15%
CC(C)(NC(=O)c1cc(Cl)c2ccccc2c1O)C(=O)O | 4.4% | 2.8% | 27.7% | 22.9% | 8.6% | 17.7%
CCOC(=O)c1cc(-c2ccc(OC)c(OC)c2)c[nH]1 | 14.6% | -2.3% | 40.2% | 12.6% | 23.1% | 28%
CCCC(NC(=O)OCc1ccccc1)C(=O)NC(Cc1ccc(O)cc1)C(=O)O (stereo not given) (Cbz-[Nva]-Tyr-OH; configuration not given here) | -3.5% | -0.35% | -4.2% | 7% | -16.4% | 10%

SMILES | growth inhibition [1] | growth inhibition [2] | growth inhibition [3] | growth inhibition [4] | growth inhibition [5] | growth inhibition [6]
COc1cc(-c2oc3ccccc3c(=O)c2O)cc(OC)c1OC | -29.6% | -51.8% | -16.3% | -22.8% | -42% | -14.1%
CC(c1ccccc1)C(OCc1ccccc1)OCc1ccccc1 (stereo not given) | -17.1% | 9.15% | 4.55% | -36.5% | 22.6% | 1.2%
CC(OC(C)(C)C)C(NC(=O)OCC1c2ccccc2-c2ccccc21)C(=O)NC(Cc1ccccc1)C(=O)OCc1ccccc1 (stereo not given) (Fmoc-Thr(tBu)-Phe-OBn; configuration not given here) | -32.2% | -7.7% | -4.5% | -15.7% | -18.6% | 0.45%
COc1ccc(N2C(=O)/C(=C\c3ccc(N(CCC#N)CCC#N)cc3)N=C2COc2ccccc2)cc1 | 0.8% | -2.2% | 4.45% | 8.7% | -1.35% | 1.3%
O=C1c2cc(Cl)ccc2NC(O)c2cccn21 (stereo not given) | 3.45% | 1.8% | -4.3% | -20.9% | -11.4% | -0.55%
Nc1ccc(S(=O)(=O)S(=O)(=O)c2ccc(N)cc2)cc1 | -0.1% | 1.95% | -3.55% | 12.4% | -0.9% | -2.95%
CCSC(COC(C)=O)(SCC)C(OC(C)=O)C(OC(C)=O)C(COC(C)=O)OC(C)=O (stereo not given) | 10.9% | 6.55% | -9% | -6.3% | -2.6% | 14.4%
Clc1ccc2c(c1)-c1c3c(nn1-c1ccccc1)-c1ccccc1SC3O2 (stereo not given) | 23.3% | 10.6% | 17.9% | 19.3% | -1.5% | -13.6%
C/C(CC(O)(C(F)(F)F)C(F)(F)F)=N\NC(N)=S | -30.1% | -14.7% | -12.9% | 9.55% | 7.1% | -9.3%
S=C(S)NC1CCN(Cc2ccccc2)CC1 | 56.4% | 30.6% | 49% | 48% | 61.5% | 26.1%
O=c1oc(=O)c2c1ccc1c2cc2ccc3cccc4ccc1c2c34 | -17.9% | -10.4% | -8.2% | -35.1% | -11.2% | -11.1%
O=C=Nc1ccc(Cc2ccc(N=C=O)cc2)cc1 (tested in a mixture with another compound) | -6.55% | -1.5% | -12.2% | 8.95% | -0.5% | 14.3%
CNCC(N)=O | -0.05% | 5.95% | 15.3% | -2.95% | -2.4% | 33%
CCOC(=O)/C=C\SCCC(=O)O | 10.1% | 11.1% | 15.8% | 25.9% | 27.1% | 41.9%
CC1(C)OC2OC(COC(=O)c3ccccc3)C(N3C(=O)c4ccccc4C3=O)C2O1 (stereo not given) | 58.2% | 9% | 64.1% | 30.1% | 40.4% | 49%
NCCC(=O)OC1CCCc2c(O)c3c(c(O)c21)C(=O)c1ccccc1C3=O (stereo not given) | 98.8% (active) | 99.4% (active) | 99.4% (active) | 98.9% (active) | 98.8% (active) | 99.2% (active)
CC=C/C=C/[C@@H]1O[C@](O)([C@H](CC)C(=O)NC/C=C/C=C(\C)[C@@H](OC)[C@@H](C)[C@@H]2O[C@H](/C=C/C=C/C=C(\C)C(=O)c3c(O)cc[nH]c3=O)[C@H](O)[C@@H]2O)[C@H](O)[C@H](O)C1(C)C | 35.2% | 18.9% | 38.9% | 36.2% | 29.9% | 15.6%
O=S(=O)(c1ccc(I)cc1)c1ccc(I)cc1 | 22.6% | 0.1% | -9.15% | 5.2% | 5.35% | 3.7%
COC(=O)C1CC[N-]CC1.COC(=O)C1CC[N-]CC1.[Cl][Pt+2][Cl] | -0.15% | 6.9% | -6.8% | -24.4% | -4.15% | 21.2%
c1ccc2c(c1)nc1n2CC2(CS1)CSc1nc3ccccc3n1C2 | -8.65% | 2.1% | -7.15% | -25.8% | -13.4% | -3.1%
